Measurements published in PubChem BioAssay (NCI).
Compounds without any hit were thinned out: in the full panel of roughly 83,000, 20% have a hit.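 Cell lines were cultured in 96-well plates, exposed to a single compound concentration, and assessed for percent growth 48 hours later.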 Calls of active or inactive are those of the source. How the source made its calls: active means growth percent below 10; inactive means the rest.

Tests used:
Test in all cases: NCI-60 one-dose screen, 48 h (100 = growth as untreated, 0 = no growth, -100 = all killed)
Conditions in all cases: 10 µM unless noted
T-47D breast = system: T-47D breast
BT-549 breast = system: BT-549 breast
MDA-MB-435 melanoma = system: MDA-MB-435 melanoma
SW-620 colon = system: SW-620 colon
MCF7 breast = system: MCF7 breast
HCT-116 colon = system: HCT-116 colon
HCC-2998 colon = system: HCC-2998 colon
KM12 colon = system: KM12 colon

Measured: growth

N#Cc1nnn(-c2ccc(S(N)(=O)=O)cc2)c1NC(=O)CCl
inactive: T-47D breast 95.2% | BT-549 breast 97.1% | MDA-MB-435 melanoma 99.6% | SW-620 colon 102% | MCF7 breast 90.9% | HCT-116 colon 94.6% | HCC-2998 colon 106% | KM12 colon 94.9%

COc1ccc(O)c(N=Nc2nccs2)c1
inactive: T-47D breast 37% | BT-549 breast 95.6% | MDA-MB-435 melanoma 104% | SW-620 colon 62.3% | MCF7 breast 64.3% | HCT-116 colon 65.5% | HCC-2998 colon 89.4% | KM12 colon 73.3%

C=C1c2nc3ccccc3n2C=C(c2cccc(Cl)c2)N1Cc1ccc(OC)cc1
inactive: SW-620 colon 20.6% | HCT-116 colon 12.8% | HCC-2998 colon 25.7% | KM12 colon 13%
active: T-47D breast -22.5% | BT-549 breast -1.26% | MDA-MB-435 melanoma -32.3% | MCF7 breast 4.64%

Cn1c(O)c(N=NC(=O)c2cc(-c3ccccc3)on2)c2ccccc21
inactive: T-47D breast 101% | BT-549 breast 103% | MDA-MB-435 melanoma 95.3% | SW-620 colon 105% | MCF7 breast 77.5% | HCT-116 colon 98.9% | HCC-2998 colon 102% | KM12 colon 101%

CC1=C/C(=C(\c2ccc(N(C)C)cc2)c2ccc([N+](C)(C)C)cc2)C=CC1=[N+](C)C
inactive: T-47D breast 52.2% | BT-549 breast 96.1% | MDA-MB-435 melanoma 78.4% | SW-620 colon 66.5% | MCF7 breast 59.9% | HCT-116 colon 36.1% | HCC-2998 colon 77.3% | KM12 colon 61.4%

Nc1nc2ncc(CCNc3ccc(C(=O)O)cc3)nc2c(=O)[nH]1
inactive: T-47D breast 115% | BT-549 breast 124% | MDA-MB-435 melanoma 112% | SW-620 colon 110% | MCF7 breast 110% | HCT-116 colon 104% | HCC-2998 colon 117% | KM12 colon 111%

COc1cc(-c2ccc3c(c2)NC(=O)/C3=C\c2ccc[nH]2)ccc1O
inactive: T-47D breast 35.2% | BT-549 breast 46.5% | MDA-MB-435 melanoma 12.2% | SW-620 colon 28.8% | HCT-116 colon 14.1%
active: MCF7 breast 6.69% | HCC-2998 colon 1.36% | KM12 colon 1.34%

CN(C)C(=S)N=Nc1c(O)[nH]c2ccccc12
active: HCT-116 colon 3.73%
inactive: T-47D breast 25% | BT-549 breast 30.7% | MDA-MB-435 melanoma 40.3% | SW-620 colon 30.2% | MCF7 breast 17.8% | HCC-2998 colon 23.9% | KM12 colon 25.9%

COc1ccc(-c2cc(-c3ccc(Nc4ccnc5cc(Cl)ccc45)cc3)nc(N3CCOCC3)n2)cc1
inactive: BT-549 breast 45.8% | MDA-MB-435 melanoma 10.1% | MCF7 breast 22.7% | HCT-116 colon 52.8% | HCC-2998 colon 98.8% | KM12 colon 44.9%
active: T-47D breast -23% | SW-620 colon 8.98%

Oc1ccccc1-c1nnc(CNc2ccc(Cl)cc2)o1
inactive: T-47D breast 30.9% | BT-549 breast 41.1% | MDA-MB-435 melanoma 33.8% | SW-620 colon 29.4% | MCF7 breast 14.2% | HCT-116 colon 42% | HCC-2998 colon 37.5% | KM12 colon 18.9%

COc1ccc(-c2nn(-c3ccc(Cl)cc3)cc2-c2nc3ccccc3[nH]2)cc1
inactive: T-47D breast 87.9% | BT-549 breast 113% | MDA-MB-435 melanoma 97.7% | SW-620 colon 84.6% | MCF7 breast 74.3% | HCT-116 colon 87% | HCC-2998 colon 109% | KM12 colon 102%

O=c1ccccc(-c2ccc(-c3ccco3)cc2)c1O
inactive: T-47D breast 28.7% | BT-549 breast 28.1% | MDA-MB-435 melanoma 26.3% | SW-620 colon 27.8% | MCF7 breast 15.3% | HCT-116 colon 21.8% | HCC-2998 colon 41.1% | KM12 colon 23%

Cc1ccc(NC(=O)/C=C/c2ccccc2)c(C(N)=O)c1
inactive: T-47D breast 27.6% | BT-549 breast 94% | SW-620 colon 22.7% | MCF7 breast 15.7% | HCT-116 colon 34.4% | HCC-2998 colon 80.8% | KM12 colon 14.4%
active: MDA-MB-435 melanoma -45.5%

CCc1c(Nc2ccccc2C)nc(N)[nH]c1=O
inactive: T-47D breast 114% | BT-549 breast 102% | MDA-MB-435 melanoma 106% | SW-620 colon 106% | MCF7 breast 97% | HCT-116 colon 98.4% | HCC-2998 colon 101% | KM12 colon 104%

CC(=O)c1cc2c(N)c(C(=O)Nc3cccc(F)c3C)sc2nc1C
inactive: T-47D breast 80.6% | BT-549 breast 80.9% | SW-620 colon 85.9% | MCF7 breast 78.9% | HCT-116 colon 92.3% | HCC-2998 colon 85% | KM12 colon 87.1%
active: MDA-MB-435 melanoma 4.9%
